In PubChem BioAssay (NCATS):
Records with an inconclusive call do not appear. Activity calls are given as the source filed them. The call rests on the fitted dose curve; in most records, active means well fitted curve in the direction sought with a large enough effect; inconclusive means small, poorly fitted or top-dose-only effect, or another doubt; inactive means no such curve, though single readings can be large; an effect the other way counts as inactive or inconclusive.

Legend:
[1] = biological target: Cellular tumor antigen p53 (Homo sapiens) (UniProt P04637); assay: Primary qHTS for small molecule compounds that upregulate eGFP-tagged delta133p53alpha (in N-terminal) cells. (AID 2060322); settings: NCI-H358 eGFP-delta133p53alpha fluorescence, 24 h; activation: active compounds read high;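 further: cells pre-induced with doxycycline then dosed without doxycycline; 0% = DMSO vehicle and 100% = reference activator; nearly all actives have a fitted effect of over 75% in size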
In short: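 NCI-H358 cells pre-induced 24 h with 10 ng/ml doxycycline for eGFP-delta133p53alpha, plated dox-free and exposed 24 h at 37C to titrated compounds. Fixed, Hoechst-stained; gated GFP peak intensity by laser scanning cytometry, normalized to DMSO (0%) and 57.5 uM 5-azacytidine (100%).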

[2] = biological target: Aldehyde dehydrogenase, mitochondrial (Homo sapiens) (UniProt P05091); assay: qHTS for Inhibitors of the Aldehyde Dehydrogenase Family (ALDH2) Primary screen (AID 2061308); settings: ALDH2 enzyme inhibition qHTS, 1536-well; series mostly up to 56 µM;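 further: plate controls were vehicle for no effect and reference inhibitor for full effect; nearly all actives have a fitted effect of over 55% in size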
[3] = biological target: Retinaldehyde dehydrogenase 3 (Homo sapiens) (UniProt P47895); assay: qHTS for Inhibitors of the Aldehyde Dehydrogenase Family (ALDH1A3) Primary screen (AID 2061315); settings: ALDH inhibition qHTS; series mostly up to 56 µM;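 further: plate controls were DMSO vehicle for no effect and reference inhibitor for full effect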

Chain of Cellular tumor antigen p53 (Homo sapiens) (P04637 whole entry, looked up): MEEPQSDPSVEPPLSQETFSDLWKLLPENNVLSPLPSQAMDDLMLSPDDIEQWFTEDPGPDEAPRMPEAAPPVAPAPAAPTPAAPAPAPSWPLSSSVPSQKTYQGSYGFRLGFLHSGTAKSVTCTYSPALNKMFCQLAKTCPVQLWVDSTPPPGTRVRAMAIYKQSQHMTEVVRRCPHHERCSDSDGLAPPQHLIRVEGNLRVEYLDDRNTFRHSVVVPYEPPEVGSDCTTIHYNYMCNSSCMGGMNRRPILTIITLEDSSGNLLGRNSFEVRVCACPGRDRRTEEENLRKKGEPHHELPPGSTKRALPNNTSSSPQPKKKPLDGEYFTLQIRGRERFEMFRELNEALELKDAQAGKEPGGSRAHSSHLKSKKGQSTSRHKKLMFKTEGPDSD

COc1ccc(-n2c(=O)[nH]c3cc(C(=O)NCc4ccc(Cl)cc4)sc3c2=O)nc1OC
inactive: activation [1] -16.1% | Potency [2] | Potency [3]

Cc1cc(O)cc(O[C@@H]2O[C@H](CO)[C@@H](O)[C@H](O)[C@H]2O)c1
inactive: activation [1] -6.11% | Potency [2] | Potency [3]

CC1(C)C2CC[C@]3(C)C(C(=O)C=C4[C@H]5C[C@@](C)(C(=O)O)CC[C@]5(C)CC[C@]43C)[C@@]2(C)CC[C@@H]1O (some centres undefined)
inactive: activation [1] 6.87% | Potency [2] | Potency [3]

CCOC(=O)N1c2ccc(C(F)(F)F)cc2C(N(Cc2cc(C(F)(F)F)cc(C(F)(F)F)c2)C(=O)OC)CC1CC (centres undefined)
inactive: activation [1] -4.3% | Potency [2] | Potency [3]

CC1CCC2(C(=O)OC3OC(CO)C(O)C(O)C3O)CCC3(C(=O)O)C(=CCC4C5(C)CCC(OC6OC(C)C(O)C(O)C6O)C(C)(C)C5CCC43C)C2C1C (centres undefined)
inactive: activation [1] -10.7% | Potency [2] | Potency [3]

CN1CCN(S(=O)(=O)c2ccc(-c3cnc(N)c(C(=O)Nc4cccnc4)n3)cc2)CC1
inactive: activation [1] -18.8% | Potency [2] | Potency [3]

C=C1CC[C@@]2(OC1)O[C@H]1CC3C4CC=C5C[C@@H](O[C@@H]6O[C@@H](C)[C@H](O)[C@@H](O)[C@H]6O)C[C@@H](O[C@@H]6O[C@H](C)[C@H](O)[C@H](O)[C@H]6O[C@@H]6O[C@@H](C)[C@H](O)[C@@H](O)[C@H]6O)[C@]5(C)C4CC[C@]3(C)[C@H]1[C@@H]2C (some centres undefined)
inactive: activation [1] -4.58% | Potency [2] | Potency [3]

CC1CCC(=O)CC(O)C(O)CC(=O)O1 (centres undefined)
inactive: activation [1] 10.7% | Potency [2] | Potency [3]
